# Screening data (PubChem BioAssay)
# Compounds with a hit are over-represented: about 10% of the library has one in this group of screens.
# PNC assembly inh = blocks assembly of the perinucleolar compartment | PC3M PTB-GFP, PNC prevalence imaging, 16 h; stronger effect = lower value | activity change (PNC), negative = inhibition, % at 10 µM | 140,000 tested, 3.1% active | AID 2417;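 active means readout at or below -70, meaning at least 70% loss of cells showing the perinucleolar compartment, a nuclear body marking cancer cells; inconclusive means readout between -30 and a set limit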
#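 PC3M cells stably expressing PTB-GFP, 750–1000 cells/well, treated 16 h at 37 °C with compound (23 nl of library stock), in duplicate. After paraformaldehyde fixation and Hoechst stain, imaged at 20x; PNC prevalence scored by image analysis.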
# 12-hLO inh = inhibitors of human 12-lipoxygenase (ALOX12); P18054; Potency, µM (highest dose often 57.1 µM), actives largely listed as inhibitors; purified 12-hLO, xylenol orange hydroperoxide absorbance; 150,000 tested, 0.12% active; further: nearly all actives have a fitted effect of over 55% in size
#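 Purified human 12hLO (150 nM final) was preincubated with compounds for 15 min at room temperature in 25 mM Hepes pH 7.0, 0.01% Triton X-100, then reacted with 40 uM arachidonic acid for 30 min. Hydroperoxide was detected with ferrous iron/xylenol orange.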
# HPGD block = blocks human HPGD enzyme activity. P15428. purified HPGD, NADH fluorescence kinetic, PGE2 substrate. Potency, µM, most hits filed as inhibitors. 150,000 tested, 4.3% active. AID 894; active means well fitted inhibition curve with a large enough effect, not every such curve was filed as active; inconclusive means small, poorly fitted or top-dose-only effect, or another doubt; inactive means no such curve, though single readings can be large or run the other way
# Target sequence (P15428 whole entry, looked up): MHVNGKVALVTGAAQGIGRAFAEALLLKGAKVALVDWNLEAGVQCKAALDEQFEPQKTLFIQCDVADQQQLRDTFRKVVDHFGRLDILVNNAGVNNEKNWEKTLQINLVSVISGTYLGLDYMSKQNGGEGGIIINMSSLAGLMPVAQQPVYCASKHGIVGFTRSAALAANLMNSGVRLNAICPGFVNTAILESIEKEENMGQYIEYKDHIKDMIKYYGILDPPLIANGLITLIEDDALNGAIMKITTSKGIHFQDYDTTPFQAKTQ
#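 20 nM HPGD preincubated 15 min at room temperature with compound in 50 mM Tris-HCl pH 8, 0.01% Tween 20. Started with 1 mM NAD+ and 30 uM prostaglandin E2; NADH fluorescence (360/450 nm) read 5 times over 30-s intervals, last minus first.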
# ALDH1A1 block = inhibitors of human aldehyde dehydrogenase 1A1 | P00352 | Purified ALDH1A1, NADH fluorescence, propionaldehyde substrate | Potency, µM (titrated, usually from 75.3 µM), most hits filed as inhibitors | 220,000 tested, 7.3% active | AID 1030; active means well fitted inhibition curve with a large enough effect, not every such curve was filed as active; inconclusive means small, poorly fitted or top-dose-only effect, or another doubt; inactive means no such curve, though single readings can be large or run the other way
# GLA spleen mod = inhibitors or activators of human alpha-galactosidase in spleen homogenate. 240,000 tested, 0.008% active. human spleen homogenate, 4MU-alpha-Gal fluorescence, 40 min. P06280. AID 2107. Potency, µM (doses to about 80 µM), actives largely listed as inhibitors
#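 Fluorogenic readout (Ex 365/Em 440 nm) of 4-methylumbelliferone released from 1 mM 4-MU-alpha-galactoside by spleen homogenate, 40 min at 37C, pH 5.0. Data normalized to no-enzyme and enzyme controls; Hill-equation AC50 from compound titrations.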
# GLA inh pH 4.5 = blocks human alpha-galactosidase A at pH 4.5. P06280. purified enzyme, 4-MU-alpha-Gal fluorescence, pH 4.5. activity change, negative = inhibition, % at 105 µM. 230,000 tested, under 10 active. AID 1467
# Hits are given with their value; i = inactive; ? = inconclusive; nt = no result shown; ! = not active in a repeat; [ ] = remark or other dose. Unless noted, the call rests on the fitted dose curve; in most records, active means well fitted curve in the direction sought with a large enough effect; inconclusive means small, poorly fitted or top-dose-only effect, or another doubt; inactive means no such curve, though single readings can be large; an effect the other way counts as inactive or inconclusive.
SMILES,PNC assembly inh,12-hLO inh,HPGD block,ALDH1A1 block,GLA spleen mod,GLA inh pH 4.5
O=C(O)c1ccc(CSc2n[nH]c(-c3ccco3)n2)cc1,i,i,2.8µM,?,i,i
CC(C)C[C@@H](CC(=O)N[C@@H](CCCN)CC(=O)N[C@@H]1CCNC[C@H]1C(=O)N[C@H](CC(=O)N[C@@H](CCC(=O)O)CC(=O)O)Cc1c[nH]c2ccccc12)NC(=O)[C@@H]1CCCC[C@H]1N,nt,i,i,i,i,i
CC(C)Sc1nc(-c2ccccc2)cc(=O)[nH]1,i,i,i,20µM,i,i
Cc1cc(C)n(CC(=O)N/N=C/c2cc([N+](=O)[O-])ccc2O)n1,i,i,?,i,i,i
C=CCNS(=O)(=O)c1cc(S(=O)(=O)NCC=C)c(OC)cc1OC,nt,nt,nt,i,i,i
O=C(CN1CCCC1)N1c2ccccc2C=Cc2ccccc21,nt,nt,nt,i,i,i
CC(=O)c1sc(NC(=O)CCCOc2ccc(Cl)cc2)nc1C,nt,nt,nt,i,i,i
COc1ccc(-c2noc(CCC(=O)NCCN(C)Cc3ccccc3)n2)cc1,i,i,15.8µM,i,i,i
COc1cccc(CC2(CO)CCCN(Cc3ccc(CN4CCCCC4)s3)C2)c1 (stereo not given),nt,nt,nt,i,i,i
Cc1nc(SCn2nnc3ccccc3c2=O)nc(C)c1C,?,i,14µM,?,i,i
CCOC(=O)c1ccc(N2C(=O)CC(N3CCC(Nc4ccc(F)cc4)CC3)C2=O)cc1 (stereo not given),i,i,i,3.2µM,i,i
Nc1nc(NCc2ccco2)nc(N2CCN(Cc3ccccc3)CC2)c1[N+](=O)[O-],nt,nt,nt,i,i,i
Cc1ccccc1NC(=O)C(=O)Nc1ccccc1C,nt,nt,nt,i,i,i
COc1ccc(NC(=O)N2CCc3nc(-c4ccccc4)c4c(c3C2)CO[C@@H](C)C4)cc1,nt,i[11.4 µM],i,i[13.5 µM],i[17.5 µM],i
NC(=S)n1[nH]c(-c2ccc([N+](=O)[O-])cc2)c(N=Nc2ccc(Cl)cc2)c1=O,nt,nt,nt,?,i,i
O=C(CC(=O)c1cc(Cl)ccc1O)c1ccccc1,?,i,25µM,i,i,i
COc1ccc(S(=O)(=O)N2CCCCCC2)cc1C(=O)OCc1c(C)noc1C,i,i,i,14µM,i,i
O=[N+]([O-])c1ccc(Cl)c(CNc2ncnc3c2ncn3[C@@H]2CCCCO2)c1,nt,i[11.4 µM],3.55µM,i[13.5 µM],nt,nt
O=C(O)c1cc(Cl)c(Cl)cc1C(=O)Nc1cccc2cccnc12,i,i,i,i,i,i
O=C(CSc1ncnc2sc3c(c12)CCCCC3)NCc1ccco1,?,i,10µM,8.9µM,i,i
CCN(CC)CCNC(=O)C(=O)NCC1OCCN1C(=O)c1ccc2c(c1)OCO2 (stereo not given),i,i,i,i,i,i
O=C(NCc1ccco1)c1cc2nc(-c3ccc4c(c3)OCO4)cc(C(F)(F)F)n2n1,?,i,?,?,i,i
Cc1nc2cc(C(=O)N3CCc4ccccc43)ccc2n1-c1ccc(F)c(F)c1,i,i,14.1µM,?,i,i
CC(Oc1ccc(Cl)cc1Cl)C(=O)Nc1ccncc1 (stereo not given),?,i,nt,i,i,i
CCN(CC)C(=O)N1c2ccccc2C=Cc2ccccc21,-105,i,i,i,i,i
SMILES,PNC assembly inh,12-hLO inh,HPGD block,ALDH1A1 block,GLA spleen mod,GLA inh pH 4.5
COC(=O)c1scc(C)c1-n1ccc(C(=O)C(=O)N(C)C)c1,nt,nt,nt,i,i,i
CC(NC(=S)Nc1ccc(S(=O)(=O)N2CCOCC2)cc1)C1CC2CCC1C2 (stereo not given),i,?,i,20µM,i,i
COC(=O)Cn1c2ccc(OC)cc2c2nc(C)sc21,nt,nt,nt,i,i,i
CCOC(=O)C[n+]1c(C)sc2ccc(OC)cc21,i,i,20µM,6.3µM,i,i
O=C(CCN1Cc2ccccc2C1)c1ccc2c(c1)OCCO2,i,i,i,1.3µM,i,i
COc1ccc(NC(=O)CN2CCN(S(=O)(=O)c3ccc(Cl)cc3)CC2)cc1Cl,i,i,i,i,i,i
